EBNA-1 inh = blocks EBNA-1 binding to DNA | AID 1950 | EBNA-1 DNA binding, fluorescence polarization | inhibition, % at 14.8 µM | 0.34% of 300,000 active; in the data active = inhibition above about 28%
PP5 primary = inhibitors of human protein phosphatase 5 (PP5); P53041; purified PP5c, OMFP substrate fluorescence; inhibition, % at 6.7 µM; 0.18% of 320,000 active;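 active = inhibition above the campaign's mean inhibition across all tested compounds plus 3 SD, cut at about 9.5% in these data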;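 also: 0% = DMSO only and 100% = 100 µM cantharidin control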
ZTA counter = ZTA (EBV) inhibition in EBNA-1 counter-screen. P03206. ZTA-DNA binding, fluorescence polarization. inhibition, % at 11 µM. 0.15% of 320,000 active. AID 2234; in the data active = inhibition above about 33%
Target sequence (P03206 whole entry, looked up): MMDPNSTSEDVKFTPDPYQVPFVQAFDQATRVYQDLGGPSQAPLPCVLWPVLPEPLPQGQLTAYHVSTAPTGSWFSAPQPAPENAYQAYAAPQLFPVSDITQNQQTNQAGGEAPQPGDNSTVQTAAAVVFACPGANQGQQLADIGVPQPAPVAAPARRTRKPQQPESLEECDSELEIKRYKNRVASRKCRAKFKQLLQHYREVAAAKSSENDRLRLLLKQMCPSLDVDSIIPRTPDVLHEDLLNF
MsrA act = activators of bovine methionine sulfoxide reductase A. purified bovine MsrA, absorbance read-out. activation, % at 10.6 µM. 0.3% of 360,000 active. AID 602163; in the data active = activation above about 7.5%;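 also: 0% = vehicle and 100% = reference activator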
PP1 counter = blocks human PP1-alpha phosphatase, a PP5 counter-screen. inhibition, % at 6.7 µM. purified PP1alpha, OMFP fluorescence. 0.9% of 320,000 active;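 active = inhibition above the mean inhibition of all tested compounds plus 3 SD, computed separately for each screening campaign, cut at about 15% in these data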
Target sequence (P62136 whole entry, looked up): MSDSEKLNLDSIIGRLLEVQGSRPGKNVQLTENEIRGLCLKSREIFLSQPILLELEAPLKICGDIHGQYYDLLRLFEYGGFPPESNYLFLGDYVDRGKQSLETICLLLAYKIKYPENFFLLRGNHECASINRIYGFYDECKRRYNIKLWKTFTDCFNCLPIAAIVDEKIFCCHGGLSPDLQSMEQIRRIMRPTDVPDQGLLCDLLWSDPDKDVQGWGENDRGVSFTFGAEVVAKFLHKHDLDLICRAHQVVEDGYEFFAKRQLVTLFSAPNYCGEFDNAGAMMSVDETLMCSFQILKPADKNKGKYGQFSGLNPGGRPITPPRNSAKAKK
MsrA inh = inhibitors of bovine MsrA; purified bovine MsrA, absorbance read-out; 0.75% of 360,000 active; inhibition, % at 15.5 µM;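 also: 0% = vehicle wells with enzyme and 100% = reference inhibitor wells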
MsrA conf = bovine MsrA inhibition, confirmed; shares compounds with MsrA inh; purified bovine MsrA, absorbance read-out; inhibition, % at 15.5 µM; 41% of 2,300 active; AID 651822;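 also: coupled to thioredoxin reductase with NADPH and selenocystamine and DMSO as substrate; 0% = vehicle only and 100% = full effect of reference inhibitor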
Numbers without * were called inactive; . = no result shown. Rows were chosen to be rich in hits. Some 2.3% of all compounds tested hit in one or more screens of this group. Rule as the data show it, unless noted: active = inhibition above about 4.5%; inactive = the rest.

SMILES | EBNA-1 inh | PP5 primary | ZTA counter | MsrA act | PP1 counter | MsrA inh | MsrA conf
Cc1c(C(=O)NNC(=S)Nc2ccc(S(N)(=O)=O)cc2)oc2ccccc12 | 0 | 2 | -2 | 2 | 0 | 2 | .
COc1cc(C(=O)NCC(=O)N/N=C/c2ccc(-c3cccc([N+](=O)[O-])c3)o2)cc(OC)c1OC | -9 | 2 | 1 | -2 | 6 | 5.3* | 3
O=C(/C=C/c1ccc(O)c(O)c1)OC1C(O)CC(OC(=O)/C=C/c2ccc(O)c(O)c2)(C(=O)O)CC1O (configuration not stated) | 5 | -2 | 11 | -2 | -4 | 5.7* | 2
NS(=O)(=O)c1ccc(N/N=C/c2cn(-c3ccccc3)nc2-c2cccs2)cc1 | -12 | 2 | 1 | -4 | -6 | 7.0* | 2
CCCN1C(=O)c2n[nH]c(C)c2C1c1ccc(Br)cc1 (configuration not stated) | . | . | . | . | . | -1 | .
CCOC(=O)N1CCC(N2CCCC(C(=O)c3ccc4cc(OC)ccc4c3)C2)CC1 (configuration not stated) | 1 | 1 | -3 | -2 | 1 | 1 | .
O=C(O)c1cccc(N/N=C/c2cn(-c3ccccc3)nc2-c2cccs2)c1 | -6 | 2 | -14 | -3 | 2 | 13* | 7.3*
CC(C)N=C(NS(=O)(=O)c1ccc(Br)cc1)c1ccc(Cl)cc1 | -10 | 1 | -22 | -8 | 0 | -1 | .
Fc1ccccc1-c1n[nH]c(=S)n1/N=C/c1c[nH]c2ccccc12 | 2 | 1 | -2 | 0 | -5 | 11* | 7.3*
COC(=O)c1ccc(C#Cc2ccccc2)o1 | -4 | 3 | 3 | -4 | -4 | 1 | .
NS(=O)(=O)c1ccc(NC(=O)c2ccc(CNS(=O)(=O)c3cc(C(F)(F)F)ccc3Cl)cc2)cc1 | -3 | 7 | -11 | -3 | 0 | -1 | .
COc1ccc(/C=C/C(=O)Nc2ccc(-n3nncc3-c3ccc(OC)c(OC)c3)cc2)cc1OC | -10 | 3 | 2 | -2 | -2 | 5.1* | 4
Cc1cc(C)nc(NC(=O)/C=C/c2cccs2)c1 | 0 | 2 | -2 | -4 | 1 | 4 | .
O=C(N/N=C/c1ccco1)/C(=C/c1cccc([N+](=O)[O-])c1)NC(=O)c1ccccc1 | 0 | -1 | -12 | -3 | -2 | 5.4* | 4
Cc1c(NC(=S)N/N=C/c2cccc(O)c2)c(=O)n(-c2ccccc2)n1C | -2 | 0 | -5 | -4 | 1 | 3 | .
Cc1ccc(NC(=O)/C(C#N)=C/c2ccc(C)s2)c(C)c1 | 0 | 0 | 3 | -4 | -3 | 0 | .
CC1=C(C(=O)c2ccccc2)C(c2ccc(O)cc2)NC(=S)N1 (configuration not stated) | -7 | 0 | -8 | -4 | -1 | 5.4* | 1
COc1ccccc1NC(=O)c1ccc(S(=O)(=O)N(C)c2ccccc2OC)cc1 | . | . | . | -10 | . | 1 | .
COc1ccc2cc(-c3[nH]ncc3CN3CCCC3c3nonc3C)ccc2c1 (configuration not stated) | -11 | 1 | -2 | -6 | 1 | 33* | 26*
COc1ccc(Br)cc1/C=N/NC(=O)CN1CCN(Cc2ccccc2)CC1 | 2 | 2 | 1 | 0 | 1 | 0 | .
Cc1cc(/C=C(/C#N)C(=O)O)c(C)n1-c1cccc2ccccc12 | -13 | 3 | 10 | -3 | 5 | 5.7* | 4.9*
O=C(N/N=C/C=C/c1ccccc1)c1ccncc1 | 3 | 1 | -8 | -1 | 1 | 8.0* | 6.9*
CC(NC(=O)COc1ccc(Br)cc1)C1CCCO1 (configuration not stated) | 2 | 2 | -16 | -7 | -4 | 0 | .
CC1CCN(C(=O)C2CCN(S(=O)(=O)c3cccs3)CC2)CC1 | -14 | 3 | 9 | -8 | 0 | 0 | .
CC(C)OCCCNC(=O)NC(=O)c1ccc(Cl)cc1 | 1 | 3 | 5 | 0 | -1 | 0 | .
SMILES | EBNA-1 inh | PP5 primary | ZTA counter | MsrA act | PP1 counter | MsrA inh | MsrA conf
Nc1nc(=S)c2ncn(C3CCCC3)c2[nH]1 | . | . | . | 2 | . | 5.0* | 4
COC(=O)[C@]12C[C@H](CC(=O)NCCC(C)C)C(=O)N(Cc3ccc4c(c3)OCO4)C1=C[C@H](C(C)(C)C)O[C@@H]2C | . | . | . | . | . | 0 | .
COCCCNc1oc(/C=C/c2ccccc2)nc1C#N | -10 | 3 | -5 | -5 | 1 | 5.9* | 4
CCCCCCOc1ccc(N2C(=O)CC(SC(=NCC)NCC)C2=O)cc1 (configuration not stated) | -3 | 1 | -3 | -4 | 1 | 0 | .
Cc1ccc(/C=C/C(=O)Nc2nccs2)o1 | -3 | -1 | -9 | -5 | -1 | 5.5* | 7.8*
Cc1ccc(C(=O)N/N=C\c2cccn2C)cn1 | 13 | 0 | 2 | -11 | -4 | 7.8* | 4.7*
CCSc1nnc(NC(=O)C2Cc3ccccc3CN2S(=O)(=O)CC)s1 (configuration not stated) | -5 | 1 | 4 | -1 | 5 | 0 | .
NS(=O)(=O)c1ccc(N/N=C/c2ccc(C(=O)O)cc2)c([N+](=O)[O-])c1 | -2 | 3 | -8 | -6 | 1 | 5.1* | 4.9*
Cc1ccc(N=Nc2ccc(O)c3ncccc23)cc1 | -11 | 5 | 6 | -2 | 9 | -1 | .
O=C(N/N=C/c1ccc(Br)o1)/C(=C/c1ccc([N+](=O)[O-])cc1)NC(=O)c1ccccc1 | -5 | 4 | -15 | -3 | 12 | 5.3* | 3
O=C(CCc1ccc(O)c(O)c1)NNC(=S)Nc1ccc(Br)cc1Cl | 0 | 2 | -28 | -4 | 0 | 1 | .
C=CCN(c1ccccc1)S(=O)(=O)c1cccc(C(=O)Nc2ccncc2)c1 | -4 | 5 | 7 | 1 | -1 | 1 | .
Oc1ccc(C=NNC(=S)Nc2cccnc2)nc1 | . | . | . | -3 | . | 7.0* | 5.5*
COc1cc(/C=C/C(=O)c2c(O)ccc3c(C)cc(=O)oc23)ccc1O | 4 | 2 | -9 | -8 | 2 | 6.9* | 6.1*
O=C(N/N=C/c1ccc[nH]1)c1c[nH]c2ccccc12 | . | . | . | -12 | . | 5.8* | 4
COc1cc(C(=O)NN=Cc2ccc(N(C)C)cc2)cc(OC)c1OC | . | . | . | -5 | . | 5.1* | 5.1*
CC(C)OC(=O)NS(=O)(=O)c1cccc([N+](=O)[O-])c1 | 12 | 3 | -4 | -9 | -4 | 0 | .
CC(SC(C)C(=O)NN=Cc1c[nH]c2ccccc12)C(=O)NN=Cc1c[nH]c2ccccc12 (configuration not stated) | . | . | . | -2 | . | 5.0* | 1
O=C(Nc1nccs1)c1cnc2sccn2c1=O | . | . | . | -10 | . | 5.8* | 5.7*
CCN(CC)c1ccc(C=NCCc2ccc(S(N)(=O)=O)cc2)cc1 | 6 | 2 | -2 | -12 | 2 | 4.7* | 3
CCOC(=O)c1nc(C)sc1-c1ccnn1S(=O)(=O)c1cccc(Cl)c1 | -1 | 2 | 1 | -2 | -5 | 1 | .
CCCCNc1c(-c2ccc(OC)c(SC3CCCCC3)c2)nc2ccc(C)cn12 | . | . | . | -12 | . | 1 | .
NS(=O)(=O)c1cccc(NC(=O)/C=C/c2cccs2)c1 | 6 | 2 | 4 | -4 | -4 | 5.1* | 4
